Experimental data as given in PubChem BioAssay (NCI).
Compounds without any hit were thinned out: in the full panel of roughly 79,000, 15% have a hit. The source made the active and inactive calls. No stated cut-off is given here; in the data, active means growth inhibition above about 70%; inactive means the rest.

Experiments:
[1] = NCI Yeast Anticancer Drug Screen. Data for the rad52 strain (AID 147);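 further: 0% = growth of vehicle-treated control cultures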; conditions: S. cerevisiae rad52 mutant growth inhibition, hits give high values
Outline: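 The repair-mutant yeast strain was incubated with compounds, then growth was read and inhibition derived relative to vehicle.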

[2] = NCI Yeast Anticancer Drug Screen. Data for the wt1 strain (AID 149);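 further: 0% = growth of vehicle-treated wt1 cultures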; conditions: S. cerevisiae wt1 strain (SPY 50644) growth inhibition, hits give high values
Outline: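 wt1 yeast, compound-treated; % growth inhibition vs vehicle control.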

[3] = NCI Yeast Anticancer Drug Screen. Data for the rad50EPP+ strain (AID 151);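 further: 0% = growth of vehicle-treated control cultures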; conditions: S. cerevisiae rad50 mutant strain, hits give high values
Outline: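 Vehicle-normalised growth inhibition; rad50EPP+ yeast strain, altered in DNA damage repair, compound-treated.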

[4] = NCI Yeast Anticancer Drug Screen. Data for the mgt1 strain (AID 153); conditions: S. cerevisiae mgt1 mutant growth inhibition, hits give high values
Outline: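 Vehicle-normalized growth inhibition is determined in mgt1 yeast, a strain selected for a defined alteration in DNA repair or cell cycle control.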

[5] = NCI Yeast Anticancer Drug Screen. Data for the rad50 strain (AID 155);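 further: 0% = growth of vehicle-only cultures of the same strain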; conditions: S. cerevisiae rad50 strain growth inhibition, hits give high values
Outline: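 Genetically altered yeast (DNA repair pathway); compound treatment; growth inhibition vs vehicle ctrl.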

[6] = NCI Yeast Anticancer Drug Screen. Data for the mec2-1 strain (AID 157); conditions: S. cerevisiae mec2-1 strain, hits give high values
Outline: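 Mutant yeast (mec2-1) grown with compound; growth inhibition relative to vehicle control reported.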

[7] = NCI Yeast Anticancer Drug Screen. Data for the rad14 strain (AID 159);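 further: 0% = growth of vehicle-treated control cultures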; conditions: S. cerevisiae rad14 strain growth inhibition, hits give high values
Outline: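 Test compounds were applied to a repair-deficient yeast strain. Its growth was then compared with that of cultures given vehicle alone, and inhibition was expressed relative to those controls.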

[8] = NCI Yeast Anticancer Drug Screen. Data for the sgs1 mgt1 strain (AID 161);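 further: 0% = growth of cultures given vehicle only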; conditions: S. cerevisiae sgs1 mgt1 strain, hits give high values
Outline: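 Compounds are added to genetically altered yeast, and growth is compared with cultures given vehicle alone to give percent inhibition.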

[9] = NCI Yeast Anticancer Drug Screen. Data for the CLN2oe strain (AID 163);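 further: 0% = growth of vehicle-only control cultures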; conditions: S. cerevisiae CLN2oe strain, hits give high values
Outline: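 Compounds are applied to yeast harbouring a defined cell-cycle control change; reduced growth compared with vehicle-treated controls gives the value.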

[10] = NCI Yeast Anticancer Drug Screen. Data for the cln2 rad14 strain (AID 165);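 further: 0% = growth equal to vehicle treated cultures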; conditions: S. cerevisiae cln2 rad14 strain, hits give high values
Outline: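 Readout is yeast growth inhibition versus vehicle-treated controls, using a strain with cln2 and rad14 alterations exposed to compound.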

[11] = NCI Yeast Anticancer Drug Screen. Data for the bub3 strain (AID 167); conditions: S. cerevisiae bub3 mutant strain, hits give high values
Outline: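 Yeast carrying a defined mutation is treated with each compound, and growth is compared with that of vehicle-exposed cells to give inhibition.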

[12] = NCI Yeast Anticancer Drug Screen. Data for the wt2 strain (AID 169);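 further: 0% = growth of vehicle-treated yeast cultures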; conditions: S. cerevisiae wt2 strain growth inhibition, hits give high values
Outline: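 Against vehicle-treated controls, the growth of yeast exposed to each compound was compared, and the inhibition was recorded.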

[13] = NCI Yeast Anticancer Drug Screen. Data for the mlh1 strain (AID 171);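 further: 0% = growth of vehicle-treated control cultures of the same strain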; conditions: S. cerevisiae mlh1 strain growth inhibition, hits give high values
Outline: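 Measured: yeast growth. Reference: vehicle-treated controls. Organism: strain with a defined alteration affecting DNA damage repair or cell cycle control, treated with compound.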

[14] = NCI Yeast Anticancer Drug Screen. Data for the sgs1 strain (AID 173);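 further: 0% = growth of vehicle-only control cultures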; conditions: S. cerevisiae sgs1 mutant, hits give high values
Outline: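 Each compound was added to cultures of the altered yeast strain. Growth was recorded, and inhibition was derived by comparison with vehicle controls.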

[15] = NCI Yeast Anticancer Drug Screen. Data for the mlh1 rad18 strain (AID 175); conditions: S. cerevisiae mlh1 rad18 strain growth inhibition, hits give high values
Outline: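 Genetically defined yeast (DNA repair-deficient) exposed to compounds; growth inhibition determined relative to vehicle.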

[16] = NCI Yeast Anticancer Drug Screen. Data for the rad18 strain (AID 177); conditions: S. cerevisiae rad18 mutant growth inhibition, hits give high values
Outline: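 Vehicle-treated cultures served as the baseline for scoring compound-induced growth inhibition in DNA-repair-mutant yeast.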

[17] = at 5.0 µM (retest, dose inferred, filed as 0.5)
[18] = at 50.0 µM (retest, dose inferred, filed as 5.0)

Measured: growth inhibition

COC1=CC(=O)C(C2(OC(C)C)OC(=O)C(Cl)=C2Cl)=CC1=O (stereo unspecified)
inactive: [1]; at 1.2 µM 1% | [1]; at 3.7 µM 22% | [2]; at 1.2 µM 1% | [2]; at 3.7 µM 8% | [3]; at 1.2 µM 8% | [3]; at 3.7 µM 48% | [4]; at 1.2 µM -3% | [4]; at 3.7 µM 17% | [5]; at 1.2 µM 1% | [5]; at 3.7 µM 33% | [5]; [17] 56% | [6]; at 1.2 µM 8% | [6]; at 3.7 µM 65% | [6]; [17] 47% | [7]; at 1.2 µM 3% | [7]; at 3.7 µM 37% | [8]; [17] 53% | [9]; at 1.2 µM 0% | [10]; [17] 30% | [10]; at 50.0 µM 63.5% | [11]; at 1.2 µM 0% | [11]; at 3.7 µM 34% | [11]; [17] 30% | [11]; at 50.0 µM 59.9% | [12]; at 1.2 µM -1% | [12]; at 3.7 µM 10% | [13]; at 1.2 µM 2% | [13]; at 3.7 µM 27% | [14]; at 1.2 µM 2% | [14]; at 3.7 µM 37% | [15]; [17] 43% | [16]; at 1.2 µM 7% | [16]; at 3.7 µM 49%
active: [1]; at 11.0 µM 99% | [1]; at 33.0 µM 99% | [1]; at 100.0 µM 99% | [2]; at 11.0 µM 97% | [2]; at 33.0 µM 99% | [2]; at 100.0 µM 99% | [3]; at 11.0 µM 94% | [3]; at 33.0 µM 99% | [3]; at 100.0 µM 99% | [4]; at 11.0 µM 99% | [4]; at 33.0 µM 99% | [4]; at 100.0 µM 99% | [5]; at 11.0 µM 99% | [5]; at 33.0 µM 99% | [5]; [18] 99% | [5]; at 50.0 µM 96.2% | [5]; at 100.0 µM 99% | [6]; at 11.0 µM 100% | [6]; at 33.0 µM 100% | [6]; [18] 99% | [6]; at 50.0 µM 86.7% | [6]; at 100.0 µM 99% | [7]; at 11.0 µM 99% | [7]; at 33.0 µM 99% | [7]; at 100.0 µM 99% | [8]; [18] 99% | [8]; at 50.0 µM 99.5% | [9]; at 3.7 µM 87% | [9]; at 11.0 µM 99% | [9]; at 33.0 µM 99% | [9]; at 100.0 µM 99% | [10]; [18] 99% | [11]; at 11.0 µM 99% | [11]; at 33.0 µM 99% | [11]; [18] 99% | [11]; at 100.0 µM 99% | [12]; at 11.0 µM 98% | [12]; at 33.0 µM 99% | [12]; at 100.0 µM 99% | [13]; at 11.0 µM 99% | [13]; at 33.0 µM 99% | [13]; at 100.0 µM 99% | [14]; at 11.0 µM 99% | [14]; at 33.0 µM 99% | [14]; at 100.0 µM 99% | [15]; [18] 99% | [15]; at 50.0 µM 91.8% | [16]; at 11.0 µM 99% | [16]; at 33.0 µM 99% | [16]; at 100.0 µM 99%

CN1CCc2ccccc2C1Cc1ccccc1NC(=O)c1sc2ccccc2c1Cl (stereo unspecified)
inactive: [1]; at 1.2 µM -35% | [1]; at 3.7 µM -38% | [1]; at 11.0 µM -15% | [1]; at 33.0 µM -8% | [2]; at 1.2 µM -23% | [2]; at 3.7 µM -22% | [2]; at 11.0 µM -13% | [2]; at 33.0 µM 22% | [3]; at 1.2 µM -21% | [3]; at 3.7 µM -9% | [3]; at 11.0 µM 19% | [3]; at 33.0 µM 68% | [4]; at 1.2 µM -19% | [4]; at 3.7 µM -24% | [4]; at 11.0 µM 19% | [5]; at 1.2 µM -33% | [5]; at 3.7 µM -36% | [5]; [17] 8% | [5]; at 11.0 µM -22% | [5]; at 33.0 µM 29% | [6]; at 1.2 µM -39% | [6]; at 3.7 µM -29% | [6]; [17] -7% | [6]; at 11.0 µM -2% | [6]; at 33.0 µM 36% | [6]; [18] 68% | [7]; at 1.2 µM -50% | [7]; at 3.7 µM -40% | [7]; at 11.0 µM -24% | [8]; [17] -7% | [9]; at 1.2 µM 14% | [9]; at 3.7 µM 7% | [9]; at 11.0 µM 14% | [9]; at 33.0 µM 62% | [10]; [17] -10% | [10]; [18] 60% | [11]; at 1.2 µM -54% | [11]; at 3.7 µM -22% | [11]; [17] 7% | [11]; at 11.0 µM -33% | [11]; at 33.0 µM 22% | [12]; at 1.2 µM -13% | [12]; at 3.7 µM -13% | [12]; at 11.0 µM -3% | [13]; at 1.2 µM -22% | [13]; at 3.7 µM -16% | [13]; at 11.0 µM 8% | [14]; at 1.2 µM -25% | [14]; at 3.7 µM -20% | [14]; at 11.0 µM 18% | [15]; [17] -8% | [16]; at 1.2 µM -38% | [16]; at 3.7 µM -23% | [16]; at 11.0 µM -16% | [16]; at 33.0 µM 26%
active: [1]; at 100.0 µM 93% | [2]; at 100.0 µM 88% | [3]; at 100.0 µM 83% | [4]; at 33.0 µM 95% | [4]; at 100.0 µM 93% | [5]; [18] 97% | [5]; at 50.0 µM 96.8% | [5]; at 100.0 µM 90% | [6]; at 50.0 µM 98% | [6]; at 100.0 µM 92% | [7]; at 33.0 µM 89% | [7]; at 100.0 µM 93% | [8]; [18] 99% | [8]; at 50.0 µM 99% | [9]; at 100.0 µM 93% | [10]; at 50.0 µM 77.3% | [11]; [18] 94% | [11]; at 50.0 µM 97.5% | [11]; at 100.0 µM 92% | [12]; at 33.0 µM 89% | [12]; at 100.0 µM 93% | [13]; at 33.0 µM 90% | [13]; at 100.0 µM 93% | [14]; at 33.0 µM 90% | [14]; at 100.0 µM 89% | [15]; [18] 93% | [15]; at 50.0 µM 98.2% | [16]; at 100.0 µM 90%
